High-throughput results: PubChem, National Center for Advancing Translational Sciences (NCATS)
Compounds with a hit are over-represented: about 7.3% of the library has one in this group of screens.
HCMV antiviral – qHTS Assay for inhibitors of the human cytomegalovirus (HCMV) | activity change, negative = inhibition, % at 57.5 µM | AID 1259415, 2018 | HFF cells, HCMV-luciferase reporter, 72 h; stronger effect = lower value | 410,000 compounds, 4.5% hits; in the data active = activity change below about -60%; inconclusive = no clear call, values can overlap the other calls; inactive = above about -39%
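Compounds were evaluated in HFFs infected with an HCMV luciferase reporter virus (MOI 1 PFU/cell). Luciferase in lysates collected 72 h post infection served as the replication measure.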
Vaccinia Venus – qHTS for Stage-Specific Inhibitors of Vaccinia Orthopoxvirus: Venus Reporter Primary qHTS. Potency, µM (top dose mostly 36.5 µM), without a hit: top-dose activity change, negative = inhibition, usual class: inhibitors. Vaccinia virus Venus reporter expression, fluorescence. 330,000 compounds, 0.46% hits; calls by dose curve; tested in A549 cells; also: potency is read from the fitted curve at half-maximal effect; nearly all actives have a fitted effect of over 30% in size
FMDV inh – High Throughput Screening for Foot and Mouth Disease Virus Antivirals. FMDV antiviral cell-based qHTS. 410,000 compounds, 1.2% hits. Potency, µM (highest dose often 57.9 µM), for inactives: at the top dose activity change, negative = inhibition, most hits filed as inhibitors; calls by dose curve; tested in HEK293T cells; also: read-out not given here; potency is read from the fitted curve at half-maximal effect; nearly all actives have a fitted effect of over 45% in size
Vaccinia mCherry – qHTS for Stage-Specific Inhibitors of Vaccinia Orthopoxvirus: mCherry Reporter Primary qHTS; Vaccinia virus mCherry reporter infection, fluorescence; 310,000 compounds, 0.63% hits; Potency, µM (highest dose often 36.5 µM), for the others: at the highest dose activity change, negative = inhibition, actives largely listed as inhibitors; AID 720579, 2013; calls by dose curve; tested in A549 cells; also: potency is read from the fitted curve at half-maximal effect; nearly all actives have a fitted effect of over 35% in size
HCV inhibitor – qHTS Assay for Inhibitors of Hepatitis C Virus (HCV); Huh7.5.1 HCVcc-Cre infection, luciferase reporter, 44 h; Potency, µM (titrated, usually from 41.8 µM), without a hit: top-dose activity change, negative = inhibition, hits mostly inhibitors; 340,000 compounds, 3.4% hits; AID 651820, 2012; active = well fitted inhibition curve with a large enough effect; inconclusive = small, poorly fitted or top-dose-only effect, or another doubt; inactive = no such curve, though single readings can be large or run the other way; also: potency is read from the fitted curve at half-maximal effect
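Luciferase read-out (15 sec integration) after a 15 min room-temperature substrate step quantifies HCVcc-Cre infection. Cells, 1,000 per well, had compound added 4 h post-plating, then virus at ~0.5 moi, and were cultured 44 h.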
Numbers without * were called inactive; i = inactive; ? = inconclusive; nt = no result shown; ! = not active in a repeat; [ ] = dose if it differs, or a comment. % is scaled to controls: 0 for no effect and ±100 for the full control effect.

SMILES	HCMV antiviral	Vaccinia Venus	FMDV inh	Vaccinia mCherry	HCV inhibitor
COc1ccc(C2=CC(c3ccc(OC)c(OC)c3)c3c(c4ccccc4oc3=O)O2)cc1OC (configuration not stated)	-64*	-30%	-28%	-15%	10µM*
COc1ccc(CNC(=O)CC(c2ccc(OC)c(OC)c2)N2Cc3ccccc3C2=O)cc1 (configuration not stated)	-9	-4%	0%	14%	nt
COc1cc(NC(=O)Nc2cccn3nc(COCCO)nc23)cc(OC)c1OC	17	2%	-14%	i	nt
CCCCNC(=O)CSc1nc2cc3c(cc2c(=O)n1CCCCCC(=O)NCCc1ccc(OC)c(OC)c1)OCO3	13	-9%	-4%	-9%	nt
O=C(COc1ccc(Br)cc1)N1CCN(c2ccc([N+](=O)[O-])c(N3CCCCC3)c2)CC1	61	-19%	?	-21%	?
CC1(C)N=C(N)N=C(N)N1c1cccc(C#N)c1	-77*	4.5µM*	-13%	2µM*	?
CCOC(=O)C1CCN(C(=O)c2ccc3c(c2)NC(=O)/C(=C\c2cccc(C)c2)S3)CC1	-10	nt	-14%	nt	11µM*
CCOC(=O)c1c(C)n(Cc2ccccc2)c2ccc(OCC(O)CN3C(=O)CNC3=O)cc12 (configuration not stated)	-14	-15%	-5%	-19%	8.9µM*
CCOC(=O)[C@]12Cc3c(cc(OC)c(OC)c3OC)[C@H]1N(Cc1ccccc1)C(=O)c1ccccc12	2	-17%	-5%	-4%	-29%
Cc1ccc(C(C[N+](=O)[O-])n2nc(C)cc2C)cc1 (configuration not stated)	34	-9%	?	-12%	9%
CC1(C)N=C(N)N=C(N)N1c1cccc(C(=O)O)c1	?	-8%	?	i	11%
Cc1ccccc1OCc1nc2ccccc2c(=O)n1/N=C/c1cn[nH]c1-c1ccccc1	-16	?	?	?	?
O=C(CN1C(=O)COc2ccccc21)NCCN1CCC(Cc2ccccc2)CC1	-28	-20%	-5%	-11%	22µM*
O=C(CCCC(=O)NCc1ccccc1)NCc1ccccc1	-32	-6%	-22%	i	13%
O=C(Nc1cc(Cl)cc(Cl)c1)c1ccc(F)c(S(=O)(=O)NC2CCCCC2)c1	-21	-23%	12%	-7%	nt
N#C/C(=C\Nc1ccccc1O)c1nc2ccccc2o1	-95*	?	?	?	10µM*
CC(C)c1ccc(NC(=O)C2C3C=CC4(O3)C2C(=O)N(CCCN2CCCCC2)C4C(=O)NC2CCCCC2)cc1 (configuration not stated)	-77*	-3%	-10%	7%	-14%
Cc1cc(=O)oc(C)c1C(=O)Nc1ccc2nsnc2c1	32	?	25µM*	nt	5%
OC[C@H]1O[C@@H](n2cnc3c(NCc4ccco4)ncnc32)[C@H](O)[C@@H]1O	-39	?	-24%	10µM*	18µM*
COc1ccc(C(=O)Nn2c(SCC(=O)N3CCC(C)CC3)nc3ccccc3c2=O)cc1	-62*	nt	11µM*	nt	-5%
CC(C)S(=O)(=O)c1csc(NC(=O)Nc2cc(Cl)ccc2Cl)c1Cl	25	-19%	?	-4%	13µM*
O=C(CCc1ccccc1)NNC(=O)c1ccccn1	-75*	nt	3%	nt	?
Cc1ccc(-n2c(/C=C/c3ccc(Br)s3)nc3ccccc3c2=O)cc1C	-65*	-23%	-26%	-19%	nt
N#C/C(=C\c1ccncc1)c1nc2ccccc2o1	178	13%	18%	i	9%
CCN(CC)C(=O)c1cccc(-c2csc(C(C)(O)c3ccc(OC)cc3)n2)c1 (configuration not stated)	?	-25%	-29%	-12%	nt
SMILES	HCMV antiviral	Vaccinia Venus	FMDV inh	Vaccinia mCherry	HCV inhibitor
Cc1ccc(S(=O)(=O)N2CCCCC2)cc1NC(=O)COC(=O)C1(C)CC1(Cl)Cl (configuration not stated)	0	nt	?	nt	6%
O=C(O)CCc1ccc(-c2ccccc2)n1CC(=O)Nc1ccccc1C(F)(F)F	6	-1%	-18%	-7%	nt
CCCCCc1ccc(S(=O)(=O)NCCc2ccncc2)cc1	?	nt	29%	nt	10µM*
c1coc(-c2ccc3nncn3c2)c1	-2	7%	-10%	i	nt
CCOC(=O)CSc1nc(Cc2ccccc2)nc2ccccc12	-66*	-10%	0%	i	-21%
COc1ccc(CC(=O)Nc2cccc(-c3ccc4nnc(C)n4n3)c2)cc1OC	92	5%	20µM*	i	?
COC(=O)C1=CN(c2ccc(F)cc2)C(N)=C(C#N)C1c1cccc(OC)c1OC (configuration not stated)	24	-21%	-13%	?	nt
CCc1ccc(N2C=C(C(=O)OC)C(c3cccc4ccccc34)C(C#N)=C2N)cc1 (configuration not stated)	-101*	-8%	47%	6.3µM*	nt
COc1ccc(C(=O)Nn2c(SCC(=O)NCc3ccco3)nc3ccccc3c2=O)cc1	-73*	-6%	14µM*	-8%	-15%
COc1ccc(CCNC(=O)CSc2cn(CCNC(=O)c3cccc(C(F)(F)F)c3)c3ccccc23)cc1OC	?	?	22µM*	?	nt
O=C(/C=C/c1ccccc1)CC(O)(c1ccccc1)C(F)(F)F (configuration not stated)	-102*	-16%	nt	-2%	?
Cc1noc(C)c1S(=O)(=O)Nc1ccc(C(=O)Nc2ccc(Br)cc2)cc1	-9	-10%	2%	-16%	nt
COc1ccccc1CCNC(=O)c1cc(-c2ccncc2)nc2ccc(Br)cc12	-66*	-4%	?	5%	0.89µM*
Cc1ccc2cc(CNC(C)c3cccc4ccccc34)c(N3CCC(O)CC3)nc2c1 (configuration not stated)	nt	11%	0%	0%	nt
Cc1ccc2occ(/C=N/NC(=O)[C@@H](N)Cc3ccccc3)c(=O)c2c1	-84*	-2%[7.34 µM]	-11%	i[7.34 µM]	-12%
O=C(NNC(=S)Nc1ccc(Cl)c(Cl)c1)c1ccccn1	-82*	?	12%	?	4.5µM*
COc1ccc(N2C(N)=NC(N)=NC2(C)C)cc1	?	11µM*	-19%	?	-19%
COc1ccccc1C(=O)NCCN1CCN(c2ccccc2)CC1	3	nt	-5%	nt	0%
COc1ccc2c(c1)CCc1c(C(=O)Nc3c(C)nn(Cc4ccc(Cl)cc4)c3C)noc1-2	-79*	-5%[7.34 µM]	-26%	-9%[7.34 µM]	nt
CCN1CCc2c(sc(NC(=O)c3ccc(S(=O)(=O)N4CCCC(C)C4)cc3)c2C(=O)OC)C1 (configuration not stated)	-39	-18%	-14%	-14%	nt
O=c1c2ccccc2nc(/C=C/c2ccc(O)cc2)n1-c1ccccc1O	-39	nt	-9%	nt	-22%
COc1cccc(N2C(N)=NC(N)=NC2(C)C)c1	-67*	?	-17%	nt	-13%
O=C(/C=C/c1ccc(Cl)cc1)N1CCN(c2ccc([N+](=O)[O-])c(N3CCOCC3)c2)CC1	-38	-12%	14µM*	i	7.9µM*
CCCCNc1cccc2c1S(=O)(=O)N[C@H](Cc1ccccc1)CO2	-10	nt	nt	nt	nt
Clc1ccc(CN2C3=NCCCN3c3ccccc32)cc1Cl	-84*	-21%	-24%	-1%	?
